Potency and affinity values are given separately. Calls of active or inactive are those of the source.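 The calls were made as follows: active = ATP signal reduced by compound, with fitted active dose under ten times the top valid tested dose; inactive = the rest, compounds that increase ATP levels included.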

This experiment is described as follows: cellular ATP toxicity in rat beta cells – cell-based, CellTiter-Glo luminescence, INS-1E, dry powder, cytotoxicity control for beta-cell cytokine protection project, dose response (AID 488864). As to conditions: INS-1E rat beta cells, 48 h, no cytokines; series mostly up to 26 µM. On the technique in general: ATP-based viability assays read luminescence as a measure of living cells.
Take `COc1ccc(S(=O)(=O)N(C)C[C@H]2Oc3c(NC(=O)Nc4cccc5ccccc45)cccc3C(=O)N([C@H](C)CO)C[C@H]2C)cc1`: the result was inactive. `C[C@@H]1CN([C@H](C)CO)C(=O)c2cccc(NC(=O)Nc3cccc4ccccc34)c2O[C@H]1CN(C)S(=O)(=O)c1ccc(Cl)cc1`: the compound was classed as inactive. As to `C[C@@H]1CN([C@@H](C)CO)C(=O)c2cccc(NC(=O)Nc3cccc4ccccc34)c2O[C@H]1CN(C)C(=O)Nc1ccc(F)cc1`, the compound was called inactive.

These data come from PubChem BioAssay AID488864 (Broad Institute, 2010).
